# KCNQ2 block: rat KCNQ2 potassium channel inhibitors, primary screen, cell-based, CHO-K1, FluxOR thallium flux, B-score; 20 min; hits give low values; 1.1% of 310,000 active; Potassium voltage-gated channel subfamily KQT member 2 (Rattus norvegicus), O88943; B-score at 10 µM;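 active means fluorescence ratio B-score at most minus 3 library SDs, with starting brightness B-score within 2 library SDs, cut at about -5.5 in these data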
# Target sequence (O88943 whole entry, looked up): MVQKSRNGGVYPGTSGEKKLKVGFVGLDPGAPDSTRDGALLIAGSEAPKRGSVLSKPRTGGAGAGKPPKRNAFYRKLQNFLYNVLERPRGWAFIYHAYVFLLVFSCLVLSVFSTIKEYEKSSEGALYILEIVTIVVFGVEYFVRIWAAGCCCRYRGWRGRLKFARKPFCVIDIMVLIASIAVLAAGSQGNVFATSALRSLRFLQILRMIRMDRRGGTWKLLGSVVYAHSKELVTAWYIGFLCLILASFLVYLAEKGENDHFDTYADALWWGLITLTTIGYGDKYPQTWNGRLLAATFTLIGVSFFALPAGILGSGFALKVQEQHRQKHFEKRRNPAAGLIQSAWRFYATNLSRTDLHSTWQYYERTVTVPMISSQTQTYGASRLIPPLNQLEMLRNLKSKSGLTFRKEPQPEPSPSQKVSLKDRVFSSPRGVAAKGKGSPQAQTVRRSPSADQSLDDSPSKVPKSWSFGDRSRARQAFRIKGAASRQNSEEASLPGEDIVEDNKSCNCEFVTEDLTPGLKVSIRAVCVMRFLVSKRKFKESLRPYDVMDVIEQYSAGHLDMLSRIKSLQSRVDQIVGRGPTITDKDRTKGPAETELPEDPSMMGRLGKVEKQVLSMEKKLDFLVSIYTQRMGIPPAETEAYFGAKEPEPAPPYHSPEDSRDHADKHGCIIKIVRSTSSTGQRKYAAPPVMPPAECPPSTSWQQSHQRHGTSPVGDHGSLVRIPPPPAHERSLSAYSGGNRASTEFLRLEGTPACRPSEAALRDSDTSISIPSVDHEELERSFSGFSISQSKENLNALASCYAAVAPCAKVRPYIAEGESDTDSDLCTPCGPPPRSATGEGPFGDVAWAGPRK
# KCNQ2 pot: potentiators of rat KCNQ2 potassium channel | 0.54% of 310,000 active | AID 2239, 2010 | Potassium voltage-gated channel subfamily KQT member 2 (Rattus norvegicus), O88943 | B-score at 10 µM | CHO-K1 KCNQ2, FluxOR thallium flux fluorescence; hits give high values;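 active means fluorescence ratio B-score at least 3 SD of library B-scores, with initial fluorescence B-score within 3 of them, cut at about 5.3 in these data; same plate scores as AID 2156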;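 further: B-score of peak minus minimum over baseline fluorescence ratio after K+ and Tl+ stimulus; positive B-score means potentiation of KCNQ2 with more thallium influx and brighter signal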
# KCNQ2 block conf: rat KCNQ2 potassium channel inhibitors, confirmation, cell-based, thallium flux; shares compounds with KCNQ2 block; KCNQ2-expressing cells, inhibition; hits give low values; activity change, negative = inhibition, % at 10 µM; 57% of 1,000 active; AID 493025, 2011;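 further: 0% = vehicle wells and values are ratio percent relative to vehicle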
# KCNQ1 spec: human KCNQ1 channel inhibition, counter-screen for KCNQ2 inhibitor project, cell-based, FluxOR thallium flux; activity change, negative = inhibition, % at 10 µM; AID 493026, 2011; 15% of 1,000 active; KCNQ1-expressing cells, FluxOR thallium flux fluorescence; hits give low values; shares compounds with KCNQ2 block;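 active means activity change at least 3 SD of negative controls below their mean in both duplicate wells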;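 further: CHO cells stably transfected with KCNQ1 and depolarized by potassium stimulus; peak minus minimum fluorescence over baseline after thallium addition; 0% = vehicle negative control and -100% = blank without thallium stimulus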
# CHO parental ctr: thallium flux change in parental CHO cells, counter-screen for KCNQ2 inhibitor project. 14% of 1,000 active. activity change, % at 10 µM. hits give low values. shares compounds with KCNQ2 block;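 further: 0% = vehicle negative controls with stimulus buffer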
# KCNQ2 inh confirm: rat KCNQ2 channel inhibitors, confirmation, cell-based, automated patch clamp, single concentration | shares compounds with KCNQ2 block | KCNQ2-expressing cells, automated patch clamp current | calls only at 10 µM | 49% of 550 active | AID 588531, 2011
# Kir21 confirm: mouse Kir2.1 channel blockers, retest, confirmation, cell-based, FluxOR thallium flux, duplicate. shares compounds with KCNQ2 pot. Tl flux remaining, % of negative control (hits give low values), % at 10 µM. 41% of 2,300 active. Kir2.1-expressing cells, FluxOR thallium flux fluorescence; hits give low values;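 active means Primary-screen hit whose thallium flux fell at least 3 control SD below untreated wells in both duplicates, with normal baseline fluorescence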;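 further: 0% = blank wells without stimulus and 100% = stimulated no-compound controls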
# HEK293 ctr: alters thallium flux in parental HEK293 cells, Kir2.1 counter-screen | shares compounds with KCNQ2 pot | FluxOR thallium flux fluorescence; 0% = unstimulated blank wells | FluxOR signal as % of negative control (100 = no effect), % at 10 µM | 19% of 2,300 active | AID 2105;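 active means dye signal at least 3 control SD above or below untreated wells in both duplicates, raw fluorescence within 3, either direction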;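 further: percent is based on the flux ratio of peak minus minimum fluorescence over baseline F0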
# * marks the source's active call; other numbers are inactive results; i = inactive; x = no result given; + = active, no number. In the library only some 1.6% were active in any assay of this set; here they are far more common. Unless noted, how the calls were made is not given here.
SMILES,KCNQ2 block,KCNQ2 pot,others
CCCCCCCSc1cc(OC)c(CCNC)cc1OC,-7.43*,-7.43,KCNQ2 block conf=-31.0%*;KCNQ1 spec=i;CHO parental ctr=i;KCNQ2 inh confirm=i;Kir21 confirm=19.5%*;HEK293 ctr=i
CCn1c(O)c(C(c2ccccn2)c2c(O)n(CC)c(=S)[nH]c2=O)c(=O)[nH]c1=S,i,0.21,
CCOC(=O)c1c(NC(NC(=O)CF)C(Cl)(Cl)Cl)sc2c1CCCC2 (stereo not drawn),-8.37*,-8.37,KCNQ2 block conf=-29.0%*;KCNQ1 spec=i;CHO parental ctr=i;KCNQ2 inh confirm=i
O=C(Nc1ccc(Cl)cc1)O/N=C(\c1ccccc1)c1ccccn1,-7.65*,-7.65,KCNQ2 block conf=i;KCNQ1 spec=i;CHO parental ctr=i
COc1ccc(CNCCc2ccc3c(c2)OCO3)cc1Br,i,x,Kir21 confirm=16.5%*;HEK293 ctr=i
COC(=O)CC1=C(C(=O)OC)C2(C(=O)Nc3c(C)cccc32)C(C#N)=C(N)O1 (stereo not drawn),i,0.26,
O=P(Oc1ccccc1)(Oc1ccccc1)c1ccccc1,i,x,Kir21 confirm=60.0%*;HEK293 ctr=i
COc1ccc(Br)cc1CNCCc1ccc2c(c1)OCO2,i,x,
CCN(CC)P(=O)(/C=C(\Cl)c1ccccc1)/C=C(\Cl)c1ccccc1,-5.86*,-5.86,
Fc1ccc(C(OCCN2CCCC2)c2ccc(F)cc2)cc1,i,2.49,
O=C(Cn1cnc2sc3c(c2c1=O)CCCC3)NCCC(=O)N1CCC2(CC1)OCCO2,i,0.7,
O=c1c2ccccc2nc(-c2cccs2)n1-c1ccccc1,i,x,
CC/C=C/CC(=O)N[C@@H](c1ccccc1)[C@@H](O)C(=O)O[C@H]1C[C@@]2(O)[C@@H](OC(=O)c3ccccc3)C3[C@](C)(C(=O)[C@H](OC(C)=O)C(=C1C)C2(C)C)[C@@H](O)C[C@H]1OC[C@@]31OC(C)=O (stereo partly drawn),-5.62*,-5.62,
Cc1cccc(CCNCc2cc3cccc(C)c3[nH]c2=O)c1,i,1.08,Kir21 confirm=52.0%*;HEK293 ctr=i
CNC(C(=O)c1ccccc1)C(OC)c1cccc([N+](=O)[O-])c1 (stereo not drawn),i,x,
CN(C(=O)c1ccc(Cl)nc1)C1(c2ccccc2Cl)CCCCC1=O (stereo not drawn),i,x,
Fc1ccc(C2=CCN(C(c3ccc(Cl)cc3)c3nnnn3Cc3ccccc3)CC2)cc1 (stereo not drawn),i,x,
COc1ccc(NC(c2ccccc2)P(=O)(Oc2ccccc2)Oc2ccccc2)cc1 (stereo not drawn),-6.98*,-6.98,KCNQ2 block conf=-31.0%*;KCNQ1 spec=i;CHO parental ctr=i;KCNQ2 inh confirm=+
C=CCN1CCc2cccc3c2[C@H]1Cc1ccc(O)c(O)c1-3,i,x,
CC(C)CNc1c2c(nc3ccccc13)CCC2,i,3.15,
O=c1cccc2n1CC1CC2CN(Cc2cccc(Cl)c2Cl)C1 (stereo not drawn),i,x,Kir21 confirm=37.5%*;HEK293 ctr=i
Cc1ccc(Cn2cc(C=O)c(-c3ccc(C)cc3)n2)cc1,i,x,
COc1ccc(-[n+]2c(-c3ccccc3)cc(-c3ccccc3)cc2-c2ccccc2)cc1,-8.37*,-8.37,Kir21 confirm=26.5%*;HEK293 ctr=i
COc1ccccc1N1CCN(Cc2ccc(SC)cc2)CC1,i,0.84,
O=C1CN=C(c2cc([N+](=O)[O-])ccc2Cl)c2cc([N+](=O)[O-])ccc2N1,i,1,
SMILES,KCNQ2 block,KCNQ2 pot,others
Cc1nc2ccc(P(=O)(O)O)cc2s1,i,2.04,
Cc1cc(C)[n+](CCCC[n+]2c(C)cc(C)cc2C)c(C)c1,i,0.48,
CCc1ccccc1NC(=O)CNC1CCCCC1,i,x,
Fc1ccc(C(OCCN2CCCC2)c2ccc(Br)cc2)cc1 (stereo not drawn),i,x,Kir21 confirm=45.0%*;HEK293 ctr=i
COc1ccc2[nH]c(C)c(CCNCc3cc(OC)c(OC)c(OC)c3)c2c1,i,x,
CN(C)c1ccc(-[n+]2c(-c3ccccc3)cc(-c3ccccc3)cc2-c2ccccc2)cc1,-9.11*,-9.11,Kir21 confirm=i;HEK293 ctr=i
COc1ccc(-n2c(O)c(C=Nc3c(C)n(C)n(-c4ccccc4)c3=O)c(=O)[nH]c2=O)cc1,i,x,
CCC(C#N)(CC)P(=S)(c1ccccc1)c1ccccc1,-8.64*,-8.64,KCNQ2 block conf=i;KCNQ1 spec=i;CHO parental ctr=i
O=P(NS(=O)(=O)c1ccccc1)(Oc1ccccc1)Oc1ccccc1,i,0.11,
O=C1Nc2ccccc2/C1=C/c1cnc[nH]1,i,1.36,
CN/C=C(/Cl)P(=O)(OC(C)C)OC(C)C,i,1.7,
COc1ccc(NC(c2ccccc2F)P(=O)(Oc2ccccc2)Oc2ccccc2)cc1 (stereo not drawn),i,x,
CCOc1ccc(Cl)cc1CNCCc1ccccc1F,i,x,Kir21 confirm=37.5%*;HEK293 ctr=i
O=P(Oc1ccccc1)(Oc1ccccc1)C(O)c1ccccc1 (stereo not drawn),i,x,
Cn1c(O)c(C=NC2CCCCCC2)c(=O)[nH]c1=S,i,x,
N#Cc1ccccc1Cn1cc(C(=O)c2ccco2)c2ccccc21,i,0.08,
CCOC(=O)c1ccc(-[n+]2c(-c3ccccc3)cc(-c3ccccc3)cc2-c2ccccc2)cc1,-8.47*,-8.47,Kir21 confirm=39.0%*;HEK293 ctr=i
Cc1cc(C=O)c(C)n1C1CC1,i,0.62,
O=c1cccc2n1CC1CC2CN(c2ncnc3c2cnn3-c2ccc(Cl)cc2)C1 (stereo not drawn),i,x,
Fc1ccc(CCNCc2ccc(Cl)c(Cl)c2)cc1,i,x,Kir21 confirm=24.5%*;HEK293 ctr=i
CCCC1(CCC)C(=O)NC(=Nc2ccccc2)NC1=O,i,1.27,
CNC(C(=O)c1ccccc1)C(OC(C)C)c1ccc(Cl)cc1 (stereo not drawn),i,0.02,
CN(C)C(=S)SSC(=S)N(C)C,-10.3*,-10.3,KCNQ2 block conf=i;KCNQ1 spec=i;CHO parental ctr=i
O=P(Nc1ccccc1)(Nc1ccccc1)Oc1cccc(Cl)c1,-7.71*,-7.71,KCNQ2 block conf=i;KCNQ1 spec=i;CHO parental ctr=i
Cc1cc(-c2ccccc2)cc(C)[n+]1Cc1ccccc1,i,1.84,
CC(C)(C)C(=O)NC1CCSC1=O (stereo not drawn),i,1,
S=C1NCCN1,i,0.31,
CCN(CC)c1ccc(CC2C(=O)N(C)C(=O)N(C)C2=O)cc1,i,x,

# Compound activity as filed in PubChem.
